Assay results as given in PubChem BioAssay AID777 (Sanford-Burnham Center for Chemical Genomics, 2007).
Out of some 96,000 compounds screened, about 19,000 (20%) were called active. Only a sample is shown. Values without a mark were called inactive.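 Rule for the calls: active = blocking of liver enzyme CYP2C9 beyond about 50% at 5 µM (limit read from the data); inactive = the rest.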

Target: Cytochrome P450 2C9 (Homo sapiens) (UniProt P11712)
Assay: blockers of cytochrome P450 2C9 activity – biochemical, luminescence, ADME assay, primary screen (AID 777)
Conditions: CYP2C9 Supersomes, luciferin-H conversion, at 5 µM, active compounds read high

Sequence of Cytochrome P450 2C9 (Homo sapiens) (P11712 whole entry, looked up): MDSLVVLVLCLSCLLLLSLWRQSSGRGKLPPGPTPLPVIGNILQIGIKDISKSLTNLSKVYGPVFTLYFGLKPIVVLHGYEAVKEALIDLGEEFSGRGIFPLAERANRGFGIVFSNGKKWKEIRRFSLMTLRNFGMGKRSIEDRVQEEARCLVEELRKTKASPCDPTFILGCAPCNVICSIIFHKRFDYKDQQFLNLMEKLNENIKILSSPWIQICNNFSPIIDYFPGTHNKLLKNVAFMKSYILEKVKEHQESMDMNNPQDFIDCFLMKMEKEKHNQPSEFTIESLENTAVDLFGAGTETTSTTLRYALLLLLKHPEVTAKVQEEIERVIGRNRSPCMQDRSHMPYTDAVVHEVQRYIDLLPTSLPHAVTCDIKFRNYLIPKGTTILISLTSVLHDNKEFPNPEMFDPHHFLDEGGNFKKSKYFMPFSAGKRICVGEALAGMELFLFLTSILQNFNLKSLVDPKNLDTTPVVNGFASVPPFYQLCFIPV

SMILES	inhibition
COc1ccc(CCN=C2SCC(=O)N2C)cc1OC	15.5%
CCOC(=O)c1sc(NC(=O)C(CC)Sc2nccn2C)nc1C (stereo not drawn)	45.4%
CCCNC(=O)Nc1ccccc1C(=O)Nc1ccc(OC)cc1	44.3%
Cc1cc(C)cc(OCC(=O)Nc2nc3ccc([N+](=O)[O-])cc3s2)c1	48.4%
CC(C)CCOc1ccc(C(=O)C[N+]2(C)CCOCC2)cc1	11%
COC(=O)c1sc2ncccc2c1OCc1ccc(Cl)cc1Cl	9.3%
CCOc1cc2c(cc1OCC)C(C(=O)O)C(c1ccc(OC)c(O)c1)N(C)C2=O (stereo not drawn)	-10%
CCOc1c2ccc(C(=O)NCc3ccc(OC(F)(F)F)cc3)cc2nn1C	19%
Cc1cccc(NC(=O)/C(=C\c2ccco2)NC(=O)c2ccccc2)c1	32.5%
O=C(c1ccc2c(c1)OCO2)N1CCNc2ccccc2C1	-40.3%
Cn1c(=O)c2c(SCC(=O)N3CCOCC3)nc(C3CC3)nc2n(C)c1=O	8.1%
Cc1ccc(C(=O)N/N=C/c2sc(=O)n(Cc3cccc(C(=O)O)c3)c2Cl)cc1	12.3%
COC(=O)c1ccc(CSc2nc3cc(Cl)ccc3o2)cc1	-7.6%
CCn1c(SCC(=O)Nc2ccc(OC)c(OC)c2)nnc1-c1c[nH]c2ccccc12	93.3% (active)
COc1ccc(-n2c(SC)nc(O)cc2=O)cc1	-81.1%
O=c1c2[nH]c3ccc(Cl)cc3c2ncn1Cc1ccccn1	17.6%
O=C(CC(O)(C(F)(F)F)C(F)(F)F)Nc1ccc(Cl)c(Cl)c1	65% (active)
CC(=O)Nc1ccc(NC(=O)c2sc3nc4c(c(-c5ccc(C)cc5)c3c2N)CCC4)cc1	-4.6%
CCCCc1nnc(NC(=O)CSc2nc(C)cc(=O)[nH]2)s1	14%
Clc1ccccc1CSc1nnc(-c2ccco2)c(-c2ccco2)n1	38.8%
CN(C)Cc1ccccc1C1(O)c2ccccc2CSc2ccccc21 (stereo not drawn)	51% (active)

SMILES	inhibition
COc1cc(/C=N/O)cc(Br)c1OCc1cccc(Cl)c1	-39.5%
Cc1ccc(C(=O)Nc2ccccc2C(=O)NC2CCCCC2)cc1S(=O)(=O)N1CCOCC1	23.7%
O=C(Nc1ccncc1)c1cc2ccccc2o1	86% (active)
Cn1cnc2c1c(=O)n(Cc1c(Cl)cccc1Cl)c(=O)n2C	32.6%
Cn1c(=NC(=O)CSCC(=O)N2CCOCC2)sc2ccccc21	-13.1%
CC(C)C(=O)N1CCN(c2nc(-c3ccccc3)c3c(c2C#N)CC(C)(C)OC3)CC1	97.1% (active)
CNC(=O)CN1C(=O)c2ccccc2S1(=O)=O	-5.9%
O=C(NCc1ccco1)c1ccc(CS(=O)(=O)Cc2ccc(F)cc2)o1	40.7%
O=C(COc1cccc(-n2cnnn2)c1)NCCC1=CCCCC1	79.4% (active)
CC1CC2=C(CC1/C=N/NC(N)=S)C(C)(C)CCC2 (stereo not drawn)	43.1%
CCOc1ccc2nc(NC(=O)CSc3nc4c(c(=O)n(C)c(=O)n4C)n3CC)sc2c1	52.2% (active)
O=C(/C=C/c1ccc(Cl)cc1Cl)NCc1ccco1	-2.5%
Cc1ccc(S(=O)(=O)NCc2csc(C)n2)c(C)c1	9.2%
O=C(CSc1ncccn1)NC(=O)NCc1ccccc1	5.8%
CC1=C2C(=O)OC(c3ccoc3)C2(C)CCC1 (stereo not drawn)	57.9% (active)
Cc1cc2c(cc1C)N(C(=O)CN1C(=O)c3ccccc3C1=O)C(C)(C)c1ssc(=S)c1-2	78.2% (active)
CCN(CC)C(=O)CSc1nnc(C2CCCCC2)o1	5.7%
O=C(CN1CCN(c2ccccn2)CC1)NC1CCCCC1	23.5%
CCC1SC2=NCCN2C1(O)c1ccc(Cl)cc1 (stereo not drawn)	30.8%
Cc1ccc(C(=O)Nc2c(C#N)c(C)c(C)n2Cc2ccccc2)cc1	22.4%
c1csc(-c2nc(-c3ccncc3)no2)c1	11.1%

SMILES	inhibition
Cc1cccc(C)c1NC(=O)c1ccc(CN2CCc3ccccc3C2)cc1	-5.8%
COC(=O)c1ccc(NC(=O)Nc2ccc(C)cc2)cc1	34.6%
CCN(CC)P(=O)(C(NC(=O)OC)C(F)(F)C(F)(F)C(F)(F)C(F)F)N(CC)CC (stereo not drawn)	21%
Cc1c2cnn(-c3ccccc3)c(=O)c2c(C)n1CCCC(=O)N1CCN(C)CC1	-0.9%
Cc1ccc(C(C(=O)NC2CCCCC2)N(C(=O)c2csnn2)C2CC2)o1 (stereo not drawn)	26.6%
Cc1nc(C)c(C(=O)Nc2cccc(C)c2C)o1	1.2%
Cc1cc(NC(=O)CS(=O)(=O)c2cn(C)c3ccccc23)no1	-20.5%
Cc1cccc(CSc2nnc(NC(=O)CSc3nnc(C)s3)s2)c1	-12%
CC1=NN(c2cccc(Cl)c2)C(=O)C12CC(C)=C(C)CS2 (stereo not drawn)	74.8% (active)
Cc1ccc(-c2nn(-c3ccccc3)cc2CN(Cc2ccccc2)C(=O)CCC(=O)O)o1	65.1% (active)
c1ccc(-c2nnc3n2NC(c2ccc4c(c2)OCO4)S3)cc1 (stereo not drawn)	21.6%
COc1ccc(CCNc2ncnc3nc[nH]c23)cc1OC	8.9%
Cc1cc2c(cc1C)NC(c1ccccn1)C1=C(CC(C)(C)CC1=O)N2 (stereo not drawn)	-11.2%
Cc1ccccc1-n1c(C)cc(/C=N/NC(=O)c2ccc(CN3CCOCC3)cc2)c1C	31.2%
c1ccc(-n2nnnc2NC2CCCCCC2)cc1	24%
Cc1cc(C)cc(NC(=O)C2CCN(c3nc(C)cc(C)n3)CC2)c1	15.4%
CN1C(=O)c2ccc(NC(=O)C3CCCCC3)cc2C1=O	3.3%
COc1cc(-n2c(C)nc3cc(C(=O)NCc4ccco4)ccc32)cc(OC)c1OC	8.4%
OC(C#CCN1CCOCC1)(c1ccccc1)C1CCCCC1 (stereo not drawn)	30%
CCOC(=O)C1Cn2c(nc3c(c2=O)C(C)(CC)Cc2ccccc2-3)S1 (stereo not drawn)	94.8% (active)
O=C(CN1CCOCC1)Nc1ccc(NC(=O)CN2CCOCC2)c(Cl)c1	-1.8%
